Screens (PubChem BioAssay)
CHO-K1 Ca PAM – nonselective activator or artifact in parental CHO-K1 calcium assay. ATP EC20, Fluo-8 calcium fluorescence; 0% at ATP EC20, 100% at ATP max. activation, % at 3 µM. 360,000 compounds, 0.02% hits;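 active = activation above the run cutoff, the mean activation of all test compounds plus 3 SD, cut at about 40% in these data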;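 note: peak over basal fluorescence ratio in a 140 s read after ATP addition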
CHRM1 agonist – human M1 muscarinic receptor agonism; P11229; CHO-K1 hM1, Fluo-8 calcium fluorescence, agonist mode; 0% DMSO, 100% acetylcholine EC100; activation, % at 3 µM; 360,000 compounds, 0.33% hits;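 active = activation above the run's mean compound activation plus 3 SD, cut at about 16% in these data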;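 note: peak over basal fluorescence ratio within a 140 s kinetic read after compound addition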
Target sequence (P11229 whole entry, looked up): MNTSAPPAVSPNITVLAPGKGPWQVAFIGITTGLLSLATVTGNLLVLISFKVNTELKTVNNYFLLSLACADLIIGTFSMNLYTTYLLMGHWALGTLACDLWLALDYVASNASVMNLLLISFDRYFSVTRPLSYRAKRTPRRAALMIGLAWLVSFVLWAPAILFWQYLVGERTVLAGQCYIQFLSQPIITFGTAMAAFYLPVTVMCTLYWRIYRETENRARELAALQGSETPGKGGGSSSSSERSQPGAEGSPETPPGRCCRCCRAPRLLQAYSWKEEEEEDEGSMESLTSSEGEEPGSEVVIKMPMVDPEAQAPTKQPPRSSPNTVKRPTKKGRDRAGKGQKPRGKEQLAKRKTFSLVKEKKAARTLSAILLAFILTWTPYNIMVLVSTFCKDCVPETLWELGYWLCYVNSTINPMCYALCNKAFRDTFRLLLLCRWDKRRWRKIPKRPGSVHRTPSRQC
CHRM1 PAM – positive allosteric modulators of human M1 muscarinic receptor | 360,000 compounds, 0.088% hits | activation, % at 3 µM | CHO-K1 hM1, Fluo-8 calcium fluorescence, ACh EC20; 0% = ACh EC20, 100% = maximal ACh | P11229 | AID 588819; in the data active = activation above about 19%, passing the limit was not always enough
CHO-K1 Ca antag – nonselective inhibitor or artifact in parental CHO-K1 cells | AID 602250 | 360,000 compounds, 0.6% hits | ATP-induced calcium, Fluo-8 fluorescence | inhibition, % at 3 µM;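 active = inhibition above a per-plate cutoff, the plate's mean sample inhibition plus 3 SD, cut at about 24% in these data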
M1 ag parental – counter-screen for M1 agonists: effect in parental CHO-K1 cells; Fluo-8 calcium fluorescence; scaled to maximal ATP response, vehicle zero; activation, % at 3 µM; 360,000 compounds, 0.48% hits; AID 602248; in the data active = activation above about 15%;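 note: untransfected CHO-K1 host cells lacking M1 receptor as counterscreen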
M1 antag – antagonists of human M1 muscarinic receptor; 360,000 compounds, 1.3% hits; inhibition, % at 3 µM; CHO-K1 hM1, Fluo-8 calcium fluorescence, ACh EC80 antagonist; P11229; AID 588852;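 active = percent inhibition above its own plate's cutoff, namely the mean of that plate's compound wells plus 3 SD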;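 note: peak over basal fluorescence ratio during 140 s after agonist addition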
Of the large screens only hits and unclear results are named; the others gave an inactive call; ! = not confirmed by another sample. This is a sample that favours compounds with a hit; in the whole collection about 2.3% have one here.

c1ccc(OCc2ccc(CCCN3CCOCC3)cc2)cc1	M1 antag 36.9
COc1ccc(Cl)cc1C(=O)NCCN(C)C	none
CCc1ccc(CNC(=O)C2CCCN(c3nnc(C)c4c(C)n(-c5ccccc5)nc34)C2)cc1 (stereo not drawn)	M1 antag 49
COc1ccc(N2CCN(C(=O)C3CCN(S(=O)(=O)c4ccc5c(c4)oc(=O)n5C)CC3)CC2)cc1	none
COc1ccc(OC)c(S(=O)(=O)NC(N)=NCCc2ccccc2)c1	none
CCCCOCCCNC(=O)C[C@@H]1C[C@@]2(C(=O)OC)CCCCC=C2N(Cc2cccc3ccccc23)C1=O	none (no result: CHRM1 agonist, CHRM1 PAM, M1 antag)
O=C(O)C1CCN(S(=O)(=O)c2ccc3[nH]ccc3c2)CC1	CHO-K1 Ca antag 26.4
CN1CCOc2c1cnn(CCO)c2=O	none
CC1CN(c2nc3c(c(=O)n(C)c(=O)n3C)n2Cc2c(F)cccc2Cl)CC(C)O1 (stereo not drawn)	CHRM1 agonist 18
C/C(=N/OC(=O)c1c(-c2ccccc2Cl)noc1C)c1cnccn1	M1 antag 74
CC(C)N1CCC(N2CCN(Cc3ccc(-c4ccc(Cl)cc4)o3)CC2CCO)CC1 (stereo not drawn)	none
CC1(c2ccc(OC(F)F)cc2)NC(=O)N(CC(=O)Nc2ccccc2)C1=O (stereo not drawn)	CHRM1 agonist 46, M1 ag parental 46, M1 antag 26
Cn1ccnc1C1CCCCN1C(=O)c1cc(COc2ccc(F)cc2Cl)on1 (stereo not drawn)	M1 antag 36
Oc1ccccc1C1=Nc2nc3ccccc3n2C(c2ccccc2)C1 (stereo not drawn)	none
Cc1ccccc1C(=O)NNC1CC(=O)N(c2ccc3c(c2)OCCO3)C1=O (stereo not drawn)	CHO-K1 Ca antag 28
CCC(C)c1c(O)nc(SCC(=O)N2CCCCC2)[nH]c1=O (stereo not drawn)	none
CC(=O)c1cn(Cc2ccccc2)c(=O)[nH]c1=O	none
N#Cc1ccc(NC(=S)N2CCC3CC2c2cc(-c4ccc5c(c4)OCO5)ccc23)cc1 (stereo not drawn)	none
OC1C(O)C(O)C(O)C(O)C1O (stereo not drawn)	M1 antag 99.9!
Cn1nc(C(F)(F)F)c(-c2cccc(C(F)(F)F)c2)c1NC(=O)Nc1ccc(F)cc1	CHO-K1 Ca antag 33, M1 ag parental 15, M1 antag 38
CC[C@@]1(C(=O)OC)N[C@H](CN(C)C(=O)c2ccc(C(C)(C)C)cc2)[C@@H]2C(=O)N(Cc3ccccc3)C(=O)[C@@H]21	none
N/C(=N\O)c1ccccc1N1CCCCC1	none
CC(Nc1c[nH]c(=O)[nH]c1=O)c1ccccc1 (stereo not drawn)	none
CCc1nc2ccc(C(=O)Nc3cccc(OCC(=O)N(C)C)c3)cn2c1N(C)Cc1cc2ccccc2s1	M1 antag 50
CCOC(=O)[C@]12CCCC=C1N(Cc1ccc3c(c1)OCO3)C(=O)[C@H](CC(=O)N1CCN(C(=O)C3CC3)CC1)C2	none (no result: CHRM1 agonist, CHRM1 PAM, M1 antag)
CCc1ccc(-c2nc(CSCC(=O)N3CCN(c4ccccn4)CC3)c(C)o2)cc1	CHO-K1 Ca antag 29
COc1ccc(OC)c2sc(N3CCN(c4ccccc4)CC3)nc12	CHO-K1 Ca antag 27.6
CCCCn1c(N)c(N(CC)C(=O)C2=NN(c3ccccc3)C(=O)CC2)c(=O)[nH]c1=O	none
Cc1cc(OCC(=O)Nc2ccc(CN3CCOCC3)cc2)c2c(C)c(C)c(=O)oc2c1	none
Cc1cccc(CSC2=NCCN2S(=O)(=O)c2ccc(F)cc2)c1	M1 antag 39
O=C(CCN1C(=O)C2CCCCC2C1=O)N1CCN(S(=O)(=O)c2ccccc2)CC1 (stereo not drawn)	none
CCOc1ccc(-c2nc(CSCC(=O)N3CCN(c4cccc(OC)c4)CC3)c(C)o2)cc1	M1 antag 35
CCOC(=O)NC(=O)CSc1ccc(S(=O)(=O)N(C)C2CCCCC2)cn1	none
COC(C[C@@H](O)[C@H](C)[C@@H](O)COCc1ccccc1)OC	M1 antag 51
CCN(CC)c1ccc(NC(=O)CSc2nc3ccccc3c(=O)n2-c2cc(S(=O)(=O)N(C)C)ccc2C)cc1	CHO-K1 Ca antag 24
CN(Cc1cccc2cnccc12)C(=O)CCc1nnc(CCc2ccccc2)o1	M1 ag parental 17
O=c1[nH]nc(SCc2nnc(-c3cccc(Cl)c3)o2)n1C1CCCCC1	none
Cc1cc(/C=C2\C(=N)N3C(SCc4ccccc4)=NSC3=NC2=O)c(C)n1Cc1ccccc1	none
Cc1ccsc1CN(C(=O)c1ccc([N+](=O)[O-])cc1)C1CCS(=O)(=O)C1 (stereo not drawn)	none
Cc1ccc(NC(=O)COc2ccc(N(C)C(=O)C(C)(C)C)cc2)cc1S(=O)(=O)N1CCCCC1	CHO-K1 Ca antag 29, M1 ag parental 16, M1 antag 53
Cc1nn(-c2ccccc2)c2sc(-c3n[nH]c(=S)o3)cc12	CHO-K1 Ca antag 25
C=Cn1cc[n+](CC(=O)c2ccc(-c3ccccc3)cc2)c1	none
CC(C)NC(=O)c1cc(C2CCCCN2C(=O)c2ccc(C#N)cc2)on1 (stereo not drawn)	none
CC(=C/c1ccccc1)/C=N/n1cnnc1	CHRM1 agonist 22
CCOC(=O)c1ccc(-c2ccc3c(=O)c4ccccc4n(C)c3c2)cc1F	none
CCc1cccc2c1NC(=O)C21OCCO1	none
CCCCCCCC[n+]1cccc2c3ccccc3ccc21	M1 antag 98
C[C@@H]1CCC2[C@](C)(CO)[C@@H](O)CC[C@]2(C)[C@@]12CC[C@@](CO)(CC(=O)O)O2 (stereo partly drawn)	none
CC(C)Oc1cccc(-c2cc(C(=O)N3CCN(c4ncccn4)CC3)c3ccccc3n2)c1	M1 antag 27
O=C(O)c1cc(Cl)ccc1-c1ccc(/C=C/c2cc(C(F)(F)F)[nH]c(=O)n2)o1	M1 ag parental 26
OCCN1CCN(CC/C=C2/c3ccccc3Sc3ccc(Cl)cc32)CC1	none
O=C(Nc1ccc(SC(F)F)cc1)c1ccc2nccnc2c1	M1 ag parental 17
Cc1noc(C)c1CSCC(=O)Nc1nc(-c2ccc(F)c(F)c2)cs1	M1 antag 35
COc1cc(NC(=O)CN2C(=O)c3ccccc3S2(=O)=O)c(OC)cc1Cl	none
CC(=O)Nc1cccc(NC(=O)c2cc(-c3cccnc3)nc3ccc(Br)cc23)c1	M1 antag 42
COc1cc(NC(=O)C/C(C)=N/NC(=O)C(=O)NCCO)c(OC)cc1Cl	CHO-K1 Ca antag 55
CNC(C)C(=O)NC(C(=O)N1CCCC1C(=O)Nc1ccc2ncccc2c1)C(C)C (stereo not drawn)	CHRM1 PAM 32
O=C1c2ccccc2C(c2nc3ccccc3[nH]2)N1c1ccccn1 (stereo not drawn)	none
O=C1Nc2ccccc2C(=O)N2[C@H](c3ccc(F)cc3)[C@@H]3C(=O)N(Cc4ccccc4)C(=O)[C@@H]3[C@H]12	CHRM1 agonist 36
O=C(CCN1CCC2CCC(C2)C1)c1ccccc1 (stereo not drawn)	none
COc1ccc(CC(=O)Nc2cccc(-c3nnc(-c4cccc(C)c4)o3)c2)cc1OC	M1 antag 38
S=C1NC2=C(CCCC2=C2SCCS2)C(c2ccccc2)N1 (stereo not drawn)	CHO-K1 Ca antag 25
CCN1CCN(S(=O)(=O)CC2(C)C3CCC2(C)C(=O)C3Br)CC1 (stereo not drawn)	none
COc1ccc2cc(C(=O)C3CCCN(Cc4cccc(C)n4)C3)ccc2c1 (stereo not drawn)	M1 antag 60
